Compound activity (PubChem BioAssay)
TDP1 cell CPT = growth inhibition of DT40 Tdp1-/-;hTDP1 cells with camptothecin (screen for TDP1 inhibitors); actives 12% (n = 420,000); Potency, µM (highest dose often 46.2 µM), without a hit: at the top dose activity change, negative = growth inhibition, usual class: inhibitors; chicken DT40 Tdp1-/-;hTDP1 cells + 20 nM CPT, ATP luminescence, 48 h; note: potency is the fitted concentration of half-maximal effect; nearly all actives have a fitted effect of over 55% in size
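Chicken DT40 Tdp1-/- cells complemented with human TDP1, 400 cells/well, exposed to compounds plus 20 nM camptothecin for at least 48 h at 37 C; viability read as ATP content by CellTiter-Glo luminescence.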
TDP1 inh = inhibitors of human tyrosyl-DNA phosphodiesterase TDP1; recombinant TDP1, AlphaScreen DNA substrate cleavage; Potency, µM (series often up to 130 µM), without a hit: at the highest dose activity change, negative = inhibition, actives largely listed as inhibitors; actives 0.28% (n = 350,000); AID 485290; note: potency is the fitted concentration of half-maximal effect; nearly all actives have a fitted effect of over 40% in size
Target sequence (Q9NUW8 whole entry, looked up): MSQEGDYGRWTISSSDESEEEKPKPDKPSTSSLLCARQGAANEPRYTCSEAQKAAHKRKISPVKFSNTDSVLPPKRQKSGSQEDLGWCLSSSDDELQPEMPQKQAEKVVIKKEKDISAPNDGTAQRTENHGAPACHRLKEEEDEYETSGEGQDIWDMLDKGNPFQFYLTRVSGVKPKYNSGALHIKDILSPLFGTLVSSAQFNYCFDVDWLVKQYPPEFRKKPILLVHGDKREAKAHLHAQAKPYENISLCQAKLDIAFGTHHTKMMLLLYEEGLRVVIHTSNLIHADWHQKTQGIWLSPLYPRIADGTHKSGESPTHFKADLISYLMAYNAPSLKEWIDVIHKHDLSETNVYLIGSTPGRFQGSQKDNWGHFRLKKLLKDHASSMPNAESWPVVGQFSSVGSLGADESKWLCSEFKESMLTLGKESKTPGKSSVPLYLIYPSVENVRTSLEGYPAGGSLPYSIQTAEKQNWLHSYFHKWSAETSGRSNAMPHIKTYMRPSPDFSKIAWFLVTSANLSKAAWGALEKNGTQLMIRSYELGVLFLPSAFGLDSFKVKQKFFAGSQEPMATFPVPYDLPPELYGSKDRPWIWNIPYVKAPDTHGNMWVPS
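Enzyme-compound mixtures sat 15 min at room temperature, followed by a 5 min reaction with 15 nM final substrate and 10 min with AlphaScreen beads. Recombinant human Tdp1 was used at 1 nM final.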
Six1-Eya2 inh = inhibitors of human Six1/Eya2 interaction; Q15475+O00167; AlphaScreen GST-Six1/His-Eya2 binding, biochemical; stronger effect = lower value; activity change, % (test concentration not listed); actives 0.56% (n = 360,000); AID 651725; in the data active = activity change below about -65%; inconclusive = mostly about -30% to -63%
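GST-Six1 + His-Eya2 (5X stock: 250/500 nM); Tris pH 8.0, 300 mM NaCl, 0.05% BSA, 0.02% Tween 20; GSH donor/Ni acceptor beads; 1 h 37 °C dark; AlphaScreen readout.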
CtBP-E1A blk = inhibitors of CtBP/E1A interaction | AlphaScreen GST-E1A/His-CtBP binding, 1536-well; stronger effect = lower value | activity change, % (no concentration beside the values) | actives 0.49% (n = 340,000) | AID 651724; in the data active = activity change below about -65%; inconclusive = mostly about -30% to -63%
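Homogeneous bead-based format: GST-tagged E1A captured on glutathione donor beads, His-tagged CtBP on nickel acceptor beads; compounds precede bead addition by 2 h at 37 °C.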
DT40 TDP1 no CPT = qHTS for Inhibitors of human tyrosyl-DNA phosphodiesterase 1 (TDP1): qHTS in cells in absence of CPT; actives 15% (n = 420,000); DT40 Tdp1-/- hTDP1 cells, no CPT, ATP luminescence, 48 h; Potency, µM (doses to about 46.2 µM), for the others: at the highest dose activity change, negative = growth inhibition, usual class: inhibitors; note: potency is the fitted concentration of half-maximal effect; nearly all actives have a fitted effect of over 55% in size
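DT40 Tdp1-/-;hTDP1 cells, no CPT (DMSO vehicle only), 400 cells/well; compounds pin-transferred; ≥48 hr, 37 °C; CellTiter-Glo 30 min RT dark, luminescence read.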
IL1B secr inh = inhibitors of inflammasome signaling (IL-1 beta secretion); actives 4.7% (n = 360,000); THP-1 LPS/ATP IL-1B secretion, AlphaLISA, 16 h; stronger effect = lower value; activity change, % at 57.5 µM; in the data active = activity change below about -50%; inconclusive = mostly about -30% to -49%
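THP-1 cells pretreated 1 hr with compounds (up to 57.5 uM final), then stimulated with LPS (250 ng/mL final) plus ATP (1.25 mM final); secreted IL-1B measured by AlphaLISA after 16 hr, decreased signal indicating inhibition.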
* marks the source's active call; other numbers are inactive results; [ ] = dose if it differs, or a comment. The list is not random: actives were taken first. Their share in the collection is about 18%. Unless noted, calls come from the whole dose curve; as a rule, active = well fitted curve in the direction sought with a large enough effect; inconclusive = small, poorly fitted or top-dose-only effect, or another doubt; inactive = no such curve, though single readings can be large; an effect the other way counts as inactive or inconclusive. % is set by controls: 0 for no effect and ±100 for the full control effect.

Screening CC1=C(C(=O)OC2CCCCCCC2)C(c2cccc(O)c2)NC(=O)N1 (stereo unspecified) returned TDP1 cell CPT inconclusive, TDP1 inh 6%, Six1-Eya2 inh 0, CtBP-E1A blk -1, DT40 TDP1 no CPT inconclusive and IL1B secr inh -19.
For Cc1ccccc1NC(=S)N(Cc1ccccc1)Cc1cccnc1 the results were TDP1 cell CPT 0%, TDP1 inh 6%, Six1-Eya2 inh inconclusive, CtBP-E1A blk -17, DT40 TDP1 no CPT -7% and IL1B secr inh -60*.
COc1cccc(CNc2nc3cc(-c4cscc4C)sc3c(=O)n2C)c1 was read as TDP1 cell CPT inconclusive, Six1-Eya2 inh -5, CtBP-E1A blk 1, DT40 TDP1 no CPT 21µM* and IL1B secr inh -57*.
For COc1cccc(/C=N/NC(=O)c2cc(-c3ccccn3)nc3ccccc23)c1O the results were TDP1 cell CPT 9.2µM*, TDP1 inh 2%, Six1-Eya2 inh -75*, CtBP-E1A blk -95*, DT40 TDP1 no CPT 8.2µM* and IL1B secr inh 87.
Screening CCCC(=O)OC/C(O)=C(\C#N)c1nc2ccccc2[nH]1 returned TDP1 cell CPT -14%, TDP1 inh 5%, Six1-Eya2 inh -10, CtBP-E1A blk -16, DT40 TDP1 no CPT inconclusive and IL1B secr inh -105*.
`CCOC(=O)N1CCC(NC(=O)c2ccc(CO)c(C(=O)NC3CCN(C(=O)OCC)CC3)c2)CC1` gave TDP1 cell CPT -4%, TDP1 inh 7%, Six1-Eya2 inh -1, DT40 TDP1 no CPT 4% and IL1B secr inh 12.
Screening O=C(COc1ccccc1Cl)N1CCc2ccccc21 returned TDP1 cell CPT 11%, TDP1 inh 0%, Six1-Eya2 inh 9, CtBP-E1A blk 5, DT40 TDP1 no CPT 3% and IL1B secr inh -2.
COc1cc(C2C(C(=O)Nc3ccc(C)cc3C)=C(C)Nc3nc(SCc4ccccc4)nn32)cc(OC)c1OC (stereo unspecified) was read as TDP1 cell CPT 21µM*, TDP1 inh 0% and DT40 TDP1 no CPT 23µM*.
O=C(NC1=NCCS1)c1ccc(Cl)c(S(=O)(=O)N2CCCC2)c1 was read as TDP1 cell CPT -19%, TDP1 inh 0%, Six1-Eya2 inh 4, CtBP-E1A blk 0, DT40 TDP1 no CPT -25% and IL1B secr inh 29.
Screening COc1ccc(NC(=O)NCc2cccnc2)c(OC)c1 returned TDP1 cell CPT 0%, TDP1 inh 1%, Six1-Eya2 inh 3, CtBP-E1A blk -4, DT40 TDP1 no CPT 2% and IL1B secr inh 1.
COC(=O)c1c(NC(=O)c2nn(C)cc2Cl)sc2c1CCCC2 was read as TDP1 cell CPT inconclusive, TDP1 inh 0%, Six1-Eya2 inh 5, CtBP-E1A blk 9 and DT40 TDP1 no CPT inconclusive.
Screening COc1ccc(N2CCN(C(=O)c3ccc(Br)cc3)CC2)c([N+](=O)[O-])c1 returned TDP1 cell CPT inconclusive, TDP1 inh 4%, Six1-Eya2 inh inconclusive, CtBP-E1A blk -26, DT40 TDP1 no CPT 18µM* and IL1B secr inh -18.
Screening CCOc1cc(C(=O)Nc2cc(F)ccc2C)ccc1OCC(=O)N1CCOCC1 returned TDP1 cell CPT -17%, TDP1 inh -2%, Six1-Eya2 inh 1, CtBP-E1A blk 11, DT40 TDP1 no CPT -15% and IL1B secr inh -7.
Screening CC(C)n1c(SCc2ccccc2F)nc2c1c(=O)n(C)c(=O)n2C returned TDP1 cell CPT 21µM*, TDP1 inh -1%, Six1-Eya2 inh -3, CtBP-E1A blk 3, DT40 TDP1 no CPT 26µM* and IL1B secr inh 46.
For CN(C)CCN1C(=O)CCC2(C)C1=CCC1C2CCC2(C)C1CCC2(C)O (stereo unspecified) the results were TDP1 cell CPT 3%, Six1-Eya2 inh 0, CtBP-E1A blk -5, DT40 TDP1 no CPT -10% and IL1B secr inh 3.
For Cc1ccc(C2CC2c2n[nH]c(=S)n2-c2ccc(Cl)cc2)cc1 (stereo unspecified) the results were TDP1 cell CPT inconclusive, TDP1 inh 4%, Six1-Eya2 inh -11, CtBP-E1A blk -7, DT40 TDP1 no CPT inconclusive and IL1B secr inh 22.
Screening Cc1ccc(C(=O)Nc2nnc(SCc3cc(=O)c4c(C)ccc(C)c4[nH]3)s2)cc1 returned TDP1 cell CPT 18µM*, TDP1 inh 5% and DT40 TDP1 no CPT 10µM*.
For COc1ccc(OC)c(CNc2ccc(F)c(Cl)c2)c1 the results were TDP1 cell CPT -19%, TDP1 inh 5%, Six1-Eya2 inh -12, CtBP-E1A blk -2, DT40 TDP1 no CPT -13% and IL1B secr inh -5.
Screening Cc1c(NC(=S)NC(C)(C)C)c(=O)n(-c2ccccc2)n1C returned TDP1 cell CPT -1%, TDP1 inh 2%, Six1-Eya2 inh -1, CtBP-E1A blk 8, DT40 TDP1 no CPT -1% and IL1B secr inh 0.
For CC(C)Oc1ccc(CNC(=O)C2CCN(C(=O)N3CCOc4ccccc43)CC2)cc1 the results were TDP1 cell CPT inconclusive, Six1-Eya2 inh 0, CtBP-E1A blk 10, DT40 TDP1 no CPT inconclusive and IL1B secr inh 17.
COc1ccc(C(=O)N(Cc2nc(-c3ccc(C)cc3)no2)C2CCCCC2)cc1OC was read as TDP1 cell CPT inconclusive, TDP1 inh 1%, Six1-Eya2 inh -11, CtBP-E1A blk 9, DT40 TDP1 no CPT inconclusive and IL1B secr inh -67*.
Screening Cc1cc(NS(=O)(=O)c2ccc(NC(=O)CSc3nnc(-c4ccco4)n3Cc3ccco3)cc2)nc(C)n1 returned TDP1 cell CPT -1%, TDP1 inh 0%, Six1-Eya2 inh inconclusive, CtBP-E1A blk -4, DT40 TDP1 no CPT -4% and IL1B secr inh 9.
Screening COc1ccccc1NC(=S)NCc1ccc2c(c1)cc(C)n2C returned TDP1 cell CPT 16µM*, TDP1 inh 7%, Six1-Eya2 inh -27, CtBP-E1A blk inconclusive, DT40 TDP1 no CPT 23µM* and IL1B secr inh -8.
For COc1cccc(C2=Cc3ccc(F)cc3C(CC(C)=O)N2c2ccc(-c3cc(OC)c(OC)c(OC)c3)cc2)c1 (stereo unspecified) the results were TDP1 cell CPT -3%, Six1-Eya2 inh 18, CtBP-E1A blk -20, DT40 TDP1 no CPT -14% and IL1B secr inh -3.
For COC(=O)c1ccccc1NS(=O)(=O)c1cc2c3c(c1)CC(=O)N3CCC2 the results were TDP1 cell CPT -27%, TDP1 inh 3% and DT40 TDP1 no CPT -25%.
For CCc1cc(C(=O)Nc2nc(-c3ccccn3)cs2)sc1C the results were TDP1 cell CPT 4.6µM*, TDP1 inh 2%, Six1-Eya2 inh inconclusive, CtBP-E1A blk -67*, DT40 TDP1 no CPT 2.9µM* and IL1B secr inh 114.
